Laboratory results from PubChem BioAssay (NCI).
Several values for one entry are separate records, joined by “and”; a condition that tells them apart may be missing. Equal entries are not always repeated. Compounds without any hit were thinned out: in the full panel of roughly 83,000, 20% have a hit.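 Compound tested at a single concentration for 48 hours in 96-well plates; a percent growth value below 10 was scored as active.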 Activity calls are given as the source filed them.

System: SK-MEL-2 melanoma
Assay: NCI-60 one-dose screen, 48 h (100 = growth as untreated, 0 = no growth, -100 = all killed)
Settings: 10 µM
Procedure: Growth inhibition of the SK-MEL-2 human tumor cell line is measured as a screen for anti-cancer activity. Cells are grown in 96 well plates and exposed to the test compound for 48 hours. Compounds are tested at a single concentration, which is 10^-5 M for most compounds. The reported endpoint is percent growth (GI% or GIPRCNT), where numbers from 0 - 100% represent growth inhibition, and numbers from -100% - 0 represent cell death. For example, a value of 40 represents 60% growth inhibition. A value of 0 means no net growth occurred over the course of the experiment. A value of -40 indicates 40% of cells at the beginning of the experiment died by the end of the experiment. A value of -100 means all cells are dead at the end of the experiment.
NCI-60 Human Tumor Cell Lines Screen was performed using the standard one-dose NCI protocol, which is described in more detail at https://dtp.cancer.gov/discovery_development/nci-60/default.htm.
Compounds with GIPRCNT values below 10 were considered active. Activity score was based on GIPRCNT using the following formula: […]
Score is 0 for GIPRCNT values of 100 or above, 50 for GIPRCNT values of 0, and 100 for GIPRCNT values of -100.

| SMILES | growth |
| --- | --- |
| O=c1ccn2c(n1)OC1CC2OC1COC(c1ccccc1)(c1ccccc1)c1ccccc1 (stereo not given) | 113% (inactive) |

Same assay, conditions: 10 µM unless noted

| SMILES | growth |
| --- | --- |
| CCOC(=O)C1=C(C)NC(C)=C(C(=O)OCC)C1 | 109% (inactive) and 110% (inactive) |
| COc1cc2oc3cc(=O)cc4oc(-c5ccccc5)cc(c2c2c1CCC(c1ccccc1)O2)c43 (stereo not given) | 95.8% (inactive) |
| C/C(CC(C)C)=N/NC(N)=S | 107% (inactive) |
| CC1NC(C)c2ccc3ccccc3c2O1 (stereo not given) | 100% (inactive) |
| N#Cc1ccc(/C=C/C(=O)c2ccccc2)cc1 | 90.7% (inactive) |
| S=c1nc[nH]c2nc[nH]c12 | 54.6% [50 µM] (inactive) |
| O=[N+]([O-])c1ccc(N/N=C/C2CCCCCC2)c([N+](=O)[O-])c1 | 105% (inactive) |
| Cc1c(Cl)cc(Cl)c(N)c1Cl | 104% (inactive) |
| Cc1ccc(C(=O)c2ccc(C)cc2)cc1 | 98.5% (inactive) and 98.1% (inactive) |
| Cc1cc(=NO)cc(C)n1O | 113% (inactive) |
| CN(C)C(=N)N=C(N)N | 106% (inactive) and 25.1% (inactive) |
| CCOC(=O)C(N)Cc1cc(I)c(O)c(I)c1 (stereo not given) | 108% (inactive) and 120% (inactive) |
| CCn1c2ccc(N(C)C)cc2c2cc(N(C)C)ccc21 | 104% (inactive) |
| CCCCCCC(C)CC1=C(O)c2ccccc2C(=O)C1=O (stereo not given) | 68.9% (inactive) |
| CS(=O)(=O)c1nsc(N)n1 | 96.3% (inactive) |
| Cc1ccc(N)cc1S(=O)(=O)O | 120% (inactive) |
| O=S(=O)(O)c1ccc2cc(O)ccc2c1 | 106% (inactive) |
| C(=N\OCCc1ccccc1)/c1ccccn1 | 124% (inactive) and 104% (inactive) |
| CCOC(=O)c1csc(N)n1 | 103% (inactive) |

| SMILES | growth |
| --- | --- |
| O=C(N=C1C(=O)C2(CCCCC2)C2(N=C(c3ccccc3)OC2=O)C12CCCCC2)c1ccccc1 (stereo not given) | 76% (inactive) |
| CCOC(C)=N | 110% (inactive) |
| N#Cc1c(N)nc2c(c(-c3ccc(Cl)cc3)nn2-c2ccccc2)c1C#N | 122% [100 µM] (inactive) |
| CCN(CC)CCNC(=O)c1ccc(NCN2C(=O)NC(c3ccccc3)(c3ccccc3)C2=O)cc1 | 106% (inactive) and 112% (inactive) |
| Nc1c(S(=O)(=O)O)cc(Br)c2c1C(=O)c1ccccc1C2=O | 91.8% (inactive) |
| COc1ccc(/C=N/NC(N)=S)cc1 | 97.5% (inactive) |
| CCN(CC)Cc1cc2[nH]c3c4ccc(Cl)cc4ncc3c2cc1OC | 160% (inactive) and 97.9% (inactive) |
| O=[N+]([O-])c1cccc2ccc(N/N=C/c3ccccc3O)nc12 | 149% (inactive) and 75% (inactive) |
| COc1ccc(CCn2cnn3c(=O)c4ccccc4nc3c2=O)cc1OC | 107% (inactive) and 118% (inactive) |
| N#CC(=S)Nc1ccc(Cl)c(Cl)c1 | -26.4% (active) |
| COc1ccc([N+](=O)[O-])cc1OC | 123% (inactive) and 103% (inactive) |
| CCc1ccccc1-n1[nH]c(C)c(C=N)c1=O | 106% (inactive) |
| O=[N+]([O-])c1cccc(N=Cc2ccccc2)c1 | 104% (inactive) |
| CN(C)CC(CN(C)C)C(O)c1ccccc1 (stereo not given) | 94.4% (inactive) |
| O=C(O)c1c2c(nc3ccccc13)Cc1ccccc1-2 | 109% (inactive) and 122% (inactive) |
| O=P(O)(O)OC1C(OP(=O)(O)O)C(OP(=O)(O)O)C(OP(=O)(O)O)C(OP(=O)(O)O)C1OP(=O)(O)O.[Cu+2] (stereo not given) | 92.9% (inactive) |
| COCCNC(C)=O | 105% (inactive) |
| Cc1nc(Nc2ccc(Cl)cc2)c2cnn(-c3ccccc3)c2n1 | 100% (inactive) |
| Cc1cnc(N)s1 | 102% (inactive) |

Same assay, conditions: 100 µM

| SMILES | growth |
| --- | --- |
| O=c1ccn2c(n1)OC1CC2OC1COC(c1ccccc1)(c1ccccc1)c1ccccc1 (stereo not given) | 31.5% (inactive) |
